In ChEMBL document CHEMBL4513216, “Probing the Open Global Health Chemical Diversity Library for Multistage-Active Starting Points for Next-Generation Antimalarials” (ACS Infect Dis, 2020) one finds INHIBITION data, which are given here for 54 molecules.

SMILES strings stand for the structures. Out of some 69,000 compounds screened, about 8,600 (12%) showed an effect of 50% or more. For the sample, strong results were picked, then their nearest neighbours and some compounds at random.

This assay has as its system Plasmodium berghei. Kind of assay: Screen against P. berghei liver stage (PbLuc), transformed with Luciferase, at 10uM. It counts as functional, HepG2. The note with it: tested at 10 uM.
Turning to `CCC1CN(CC(=O)NC(C)C)CCO1` (centres undefined), the INHIBITION is recorded as -8.22%.

Take `COc1cc(C(=O)N2C[C@@H]3CC[C@H]2CN(Cc2cscn2)C3)ccn1`: the INHIBITION was determined as -16.3%.

As for `CC(C)c1cc(N2CCN(c3ccc(O)cc3)CC2)n2nccc2n1`, the INHIBITION turned out to be 26.8%.

Take `CN1CCOC(CNCc2cccc(OCC(F)(F)F)c2)C1` (centres undefined): the INHIBITION was 21.7%.

As to `O=C(N1CCCCC1)N1CCCC(c2ncncc2-c2ccncc2)C1` (centres undefined), the INHIBITION turned out to be 17.1%.

Turning to `Cc1ccc(CN(CCN(C)C)Cc2nc3ccccc3[nH]2)s1`, the INHIBITION stood at 36.5%.

For `CN1CCN(Cc2ccncc2)C(=O)C12CCN(c1nccs1)CC2`, the INHIBITION is 58.5%.

In the case of `CS(=O)(=O)CCCN(CCCO)C1CCc2ccccc21` (centres undefined), the INHIBITION is 21.7%.

As for `Cn1cnc2c1C(COCc1ccccc1)N(Cc1ccccn1)CC2` (centres undefined), the INHIBITION was found to be 18.5%.

Turning to `O=C(C1CCCC1)N1CCC(C2CCN(Cc3ccc(Cl)cc3)C2)CC1` (centres undefined), the INHIBITION stood at 67.3%.

Turning to `Cc1ccccc1-c1cncc(C2CCN(CCO)CC2)n1`, the INHIBITION is recorded as 38.2%.

Consider `Cc1noc(C)c1CCC(=O)N1CCCN(Cc2cscn2)CC1`, for which the INHIBITION is on record as -5.51%.

As for `CCN(C)CC(=O)N1CCCC(c2nnc(CN3CCOCC3)n2C)C1` (centres undefined), the INHIBITION came out at 55.7%.

Turning to `CC(=O)N1CC(=O)N(c2ccsc2)CC12CCN(Cc1ccccn1)C2` (centres undefined), the INHIBITION was -2.17%.

`CC(C)n1cc(N2CC(C(=O)N3CCC(C(N)=O)CC3)CC2=O)cn1` (centres undefined): the INHIBITION came out at -23.5%.

As to `CC(C)n1c2ccccc2c2c1cc(C(=O)N(C)C)n2C(=O)N(C)C`, the INHIBITION was 47.5%.

Take `Cc1ccc(F)cc1-n1c(CCCN2CCOCC2)n[nH]c1=O`: the INHIBITION is 39.4%.

For `Cc1cncc(C(=O)N2C[C@@H]3CN(S(C)(=O)=O)CCO[C@@H]3C2)c1`, the INHIBITION was -7.24%.

Consider `Cc1cnc(CNS(=O)(=O)CCC2CCCO2)o1` (centres undefined), for which the INHIBITION is 57.7%.

With `Cc1ncc(C(=O)N2CCCC(Cc3nccs3)C2)cn1` (centres undefined), the INHIBITION worked out at 29.3%.

Regarding `CC1N(CC2CC2)C(=O)COC12CCN(C(=O)c1ccno1)CC2` (centres undefined), the INHIBITION is reported as 11.3%.

In the case of `CO[C@H]1CCN(S(=O)(=O)c2cccs2)[C@H]1Cc1cccnc1`, the INHIBITION is on record as -5.05%.

In the case of `Cc1nc(CNCC2CN(C)CCO2)cs1` (centres undefined), the INHIBITION worked out at 51.6%.

Consider `Cc1cc(NCc2ccc(N3CCNC(=O)C3)cc2)nc(C)n1`, for which the INHIBITION is 61.8%.

For the molecule `COc1nccnc1N1CCCC2(C1)C(=O)N(C)c1ccccc12` (centres undefined), the INHIBITION is on record as -60.7%.

Turning to `CCOC(=O)CNc1nc(COC)nc2c1cnn2C`, the INHIBITION is -4.23%.

Consider `COc1cc(Oc2ccc(C(N)=O)cn2)ccc1CN1CCCC1`, for which the INHIBITION is -0.27%.

As to `COc1ccccc1CN1CCC2(CC1)CC(Oc1ccccn1)CO2` (centres undefined), the INHIBITION is reported as 14.2%.

With `CCC(NC(=O)c1cccc(N2CCCC2=O)c1)c1ccc(OC)cc1` (centres undefined), the INHIBITION is on record as 52.6%.

Regarding `CN(Cc1cnn(C)c1)C(=O)CCC(=O)c1ccc2c(c1)OCCO2`, the INHIBITION was 5.48%.

With `CC(=O)NCCCNC(=O)N(C)C(C)Cc1ccc(Cl)cc1` (centres undefined), the INHIBITION was -6.99%.

Take `NC(=O)C1CN(Cc2c(O)ccc3oc4c(c23)CCCC4)CCO1` (centres undefined): the INHIBITION is given as -66.7%.

For the molecule `c1ccc(CN2CC[C@@H]3O[C@H](COCc4ccncc4)CC[C@@H]32)nc1`, the INHIBITION is reported as 14.8%.

As to `CNC(=O)[C@H]1C[C@@H]2CCN(CCc3ccccc3)C[C@@H]2O1`, the INHIBITION came to 18.3%.

With `CN(C)CCNC(=O)CCC1CCN(C(=O)c2ccc(Cl)cc2O)CC1`, the INHIBITION was found to be 50.4%.

With `O=C1NCCCC12CCN(Cc1ccc(SC3CCCCC3)o1)C2` (centres undefined), the INHIBITION is recorded as 72.3%.

On to `CC(C)c1nnsc1CNC(=O)C1CCCN(C(=O)N(C)C)C1` (centres undefined), for which the INHIBITION was 53.5%.

With `Cn1nc(C(=O)N2CCOCC2)cc1C(=O)Nc1ncc(Cl)cc1Cl`, the INHIBITION was -0.71%.

As for `Cc1ccc(NCCCNC(=O)C2CCCN(Cc3ccco3)C2)nc1` (centres undefined), the INHIBITION was found to be 75.1%.

As for `CC(C)(C)CNC(=O)c1ccc(C(=O)O)cn1`, the INHIBITION was determined as 11.3%.

Consider `C[C@H]1C[C@H]2CN(C(=O)CCOc3ccccc3)CC[C@H]2O1`, for which the INHIBITION is recorded as 27.6%.

As to `CN(CC1CCOC1)S(=O)(=O)c1cccc(C(=O)N2CCCCCC2)c1` (centres undefined), the INHIBITION was determined as -7.57%.

As for `CN(CCc1ccccn1)C(=O)CCC1CCCN(c2ccncc2)C1` (centres undefined), the INHIBITION turned out to be 26.8%.

Take `CCN1Cc2ccccc2CC2(CCN(C)CC2)C1=O`: the INHIBITION is 26.5%.

On to `Cn1cc(C(=O)N2CCCC(C(=O)CCc3ccccc3)C2)cn1` (centres undefined), for which the INHIBITION is 10.7%.

On to `COC(=O)c1cccn1C1CCN(C(=O)c2cc(F)ccc2C)CC1`, for which the INHIBITION was determined as 8.64%.

Consider `COc1cc(CC2CC(C(N)=O)=NO2)cc2c1OCO2` (centres undefined), for which the INHIBITION stood at 16.3%.

Regarding `c1ccc(N2CCCC2)c(NCc2ccncc2)c1`, the INHIBITION was 75.7%.

Regarding `Cc1cnn(C2CN(CC(=O)N(C)Cc3ccc(C)o3)C2)c1`, the INHIBITION is given as 34%.

With `CN1CCN(C2CCN(CCOc3ccc(C#N)cc3)CC2)C1=O`, the INHIBITION is recorded as 41.5%.

`Cc1noc(C)c1-c1cccc(CC2CCN(C(=O)CN)C2)n1` (centres undefined): the INHIBITION is on record as 36.7%.

`Cc1ccnc(NCCNC(=O)CCNC(=O)c2ccccc2F)c1`: the INHIBITION is given as 57%.

Turning to `CC(CCc1cccc(F)c1)NC(=O)NCc1ncnn1C` (centres undefined), the INHIBITION is reported as 56.4%.

As to `Cn1cnc(S(=O)(=O)N2CCN(Cc3ccco3)CC2)c1Cl`, the INHIBITION amounted to 32.7%.
